Compounds with a hit are over-represented: about 3.5% of the library has one in this group of screens.
FBW7 act: FBW7 E3 ligase activators, primary screen, biochemical, AlphaScreen, human | F-box/WD repeat-containing protein 7 (Homo sapiens), Q969H0 | AlphaScreen FBW7–phospho-cyclin E peptide binding, activator screen | normalized activity (activation), % at 26.1 µM | hit rate 0.13% among 650,000 | AID 1259310, 2017; in the data active = normalized activity above about 1.9%;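 also: purified mutant Fbw7 with reduced substrate affinity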
GPR151 ag: activators of human GPR151, primary screen, cell-based, PathHunter beta-arrestin, luminescence | PathHunter beta-arrestin GPR151 cells | activation, % at 11.2 µM | hit rate 1% among 650,000; in the data active = activation above about 4.9%
Target sequence (Q8TDV0 whole entry, looked up): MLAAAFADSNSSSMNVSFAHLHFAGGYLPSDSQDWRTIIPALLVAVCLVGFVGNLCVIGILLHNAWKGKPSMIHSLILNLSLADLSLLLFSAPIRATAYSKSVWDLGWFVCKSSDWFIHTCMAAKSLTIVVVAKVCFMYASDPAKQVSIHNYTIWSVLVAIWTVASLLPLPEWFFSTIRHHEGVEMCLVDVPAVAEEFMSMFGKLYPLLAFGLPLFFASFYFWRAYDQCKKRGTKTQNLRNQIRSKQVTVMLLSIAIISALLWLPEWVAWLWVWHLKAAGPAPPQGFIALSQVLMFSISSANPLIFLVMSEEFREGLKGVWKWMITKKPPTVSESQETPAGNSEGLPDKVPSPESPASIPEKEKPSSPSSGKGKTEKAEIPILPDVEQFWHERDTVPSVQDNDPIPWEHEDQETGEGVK
MITF inh: MITF inhibitors, primary screen, biochemical, AlphaScreen, human; Microphthalmia-associated transcription factor (Homo sapiens), O75030; AlphaScreen MITF homodimerization, bead proximity signal; inhibition, % at 2.6 µM; hit rate 0.91% among 650,000; in the data active = inhibition above about 50%
TEAD-YAP block: TEAD-YAP interaction inhibition, primary screen, TEAD-YAP interaction inhibitor project, luminescence, HEK-TIYL cells; AID 1259422, 2018; hit rate 1.4% among 640,000; inhibition, % at 9.12 µM; TEAD-Gal4/YAP UAS-luciferase luminescence; in the data active = inhibition above about 32%
Hits are given with their value; . = inactive.

SMILES	FBW7 act	GPR151 ag	MITF inh	TEAD-YAP block
Cc1sc2ncnc(SCC(=O)O)c2c1C	.	.	.	.
CCn1c(N/N=C/c2ccc(O)cc2)nc2c1c(=O)[nH]c(=O)n2C	.	.	.	.
COc1ccc(N(CC(=O)N(C)Cc2ccccc2)S(C)(=O)=O)cc1Cl	.	.	.	.
CCOC(=O)N(NC(=O)C(O)(CC)CC)c1ccccc1	.	.	.	.
CCOc1ccc(C(=O)Nc2ccc(OCC(=O)O)cc2)cc1	.	.	.	48
O=C(NCCCO)c1ccc(OC2CCN(CCc3ccccc3)CC2)cc1	.	.	.	.
NS(=O)(=O)c1cccc(NS(=O)(=O)c2ccc3c4c(cccc24)C(=O)N3)c1	.	.	.	.
COc1ccc(C(=O)Nc2sc3c(c2C(=O)O)CC(C)(C)OC3)cc1OC	.	.	.	40.1
Cn1cc(S(=O)(=O)N2CCc3ccccc32)cc1C(=O)NC(C)(C)C	.	.	.	37.4
Cc1cc(NC(c2cccc([N+](=O)[O-])c2)c2ccc3cccnc3c2O)no1 (stereo unspecified)	.	.	.	86
Cc1cc(C=NCCO)c(C)n1-c1cc(Cl)ccc1Cl	.	.	.	.
COc1cc(/C=C2\C=C(c3ccc(Br)cc3)OC2=O)c([N+](=O)[O-])cc1OC	.	.	.	.
Cc1nc2c(C(=O)Nc3ccc(F)c(Cl)c3)snc2c(=O)[nH]1	.	.	.	.
CCCC(=O)NC(c1ccc(Cl)cc1)c1ccc2cccnc2c1O (stereo unspecified)	.	.	.	88
O=[N+]([O-])c1cc(Cl)c2oc(-c3ccc(O)cc3)nc2c1	.	.	.	55
CC(=O)c1ccc(NC(=O)Nc2ccc(NS(=O)(=O)c3ccc(C)cc3)cc2)cc1	.	.	.	.
Cc1nc(C)c(-c2ccc(SCc3ccc(F)cc3)nn2)s1	.	.	.	.
OC1CCN(c2cccc(-c3ccnc(Nc4ccc(-n5ccnn5)cc4)n3)c2)CC1	.	.	.	37
CCOc1ccc(Br)cc1C(=O)N/N=C/c1ccc(C)o1	.	.	.	36
Oc1cccc(/C=N/NC(=S)N/N=C/c2cccc(O)c2O)c1O	.	.	.	.
c1cncc(-c2nnc(SCc3nc4ccccc4[nH]3)o2)c1	.	.	.	44
O=c1c2ccc(Cl)cc2nc2n1CC/C2=C\c1ccc(O)cc1	.	.	.	.
COc1ccc2c(c1)CC(C(=O)Nc1ccc(-c3cn[nH]c3)cc1C(=O)NCC#N)CO2 (stereo unspecified)	20	.	.	.
C=CCOC(=O)C1=C(C)NC(=S)NC1c1ccc(C(=O)OC)cc1 (stereo unspecified)	.	.	.	36
Cc1ccc(C(=O)N2CCN(c3ccc(Cl)cc3)CC2)cc1[N+](=O)[O-]	.	.	.	.
SMILES	FBW7 act	GPR151 ag	MITF inh	TEAD-YAP block
CC(=O)OC(=C(Cl)Cl)c1ccc(C(OC(C)=O)=C(Cl)Cl)cc1	.	.	.	42
CCN(CC)c1ccc(NC(=O)CNCCN2CCOCC2)c(C)c1	.	.	61	.
Cc1ccc(C(C)(C)C)c(OCCCn2ccnc2)c1	.	.	.	.
CC1(C)[C@H]2CC=C(CN3CCc4nnc(CNC(=O)c5ccncc5)n4CC3)[C@@H]1C2	.	.	.	.
COc1cc(/C=C2/C(=O)N(c3cccc(Cl)c3)N=C2C)ccc1Oc1ccc([N+](=O)[O-])cc1C(F)(F)F	.	.	.	42
c1ccc(CNc2nc(Nc3cnccn3)nc3nc[nH]c23)cc1	11	.	.	.
O=C(O)c1cc(=O)c(O)c2c(O)c(O)c(O)cc2c1	.	.	89	.
CCOc1cc(C(=O)N2CCCC2)cc(Cl)c1OC	.	.	.	.
CN(C)c1ccc(Nc2nc(-c3cccs3)cs2)cc1	.	.	.	69.8
NC(=O)c1ccc(-c2nc(NCCO)c3ncn(-c4ccccc4)c3n2)cc1	.	.	.	64
CC1=CC2=NC(=O)/C(=C\c3cc(C)n(-c4cccc(C)c4)c3C)C(=N)N2O1	.	.	.	50
CC(=O)c1cn(CC(=O)Nc2ccc(C)cc2C)c2ccccc12	.	.	.	40
